This note sets out measurements from PubChem BioAssay.

Experiment [1] in a line: rapamycin-like changes in RPL19A-GFP expression – cell-based, S. cerevisiae, multiplex flow cytometry, primary screen (AID 1862; in the data active = percent of DMSO control GFP below about 86%;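 also: lower values mimic rapamycin by blocking the RPL19A rise seen in DMSO cells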). The conditions noted are these: S. cerevisiae RPL19A-GFP strain, flow cytometry fluorescence, 3 h; at 10 µM; stronger effect = lower value. In general terms: Flow cytometry measures light scatter and fluorescence of single cells or particles in a stream.

The nature of experiment [2]: TOR pathway GLN3 branch reporter MEP2-GFP changes – S. cerevisiae, multiplex flow cytometry, primary screen (AID 1867;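 active = GFP response, as percent of the DMSO control, above the screen-wide mean plus 3 SD, about 139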;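 also: median GFP channel fluorescence of barcode-gated MEP2-GFP cells measured by flow cytometry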). The conditions noted are these: S. cerevisiae MEP2-GFP strain, 3 h, at 10 µM, stronger effect = higher value, 100% means same as DMSO wells.
A short description of experiment [3]: TOR pathway RTG branch CIT2 reporter changes – S. cerevisiae, GFP fusion, multiplex flow cytometry, primary screen (AID 1870;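 active = percent response above a set limit, the screen-wide mean plus 3 SD, cut at about 130% in these data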;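 also: barcoded CIT2-GFP strain pooled with four other GFP strains with rapamycin as positive control; median GFP fluorescence per well over plate mean of DMSO wells so 100% = DMSO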). The conditions noted are these: S. cerevisiae CIT2-GFP expression, 3 h, at 10 µM, stronger effect = higher value.
Experiment [4] is described as follows: TOR pathway LAP4-GFP level changes – S. cerevisiae, multiplex flow cytometry, primary screen (AID 1873;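 active = GFP signal, as percent of the solvent control, above the screen mean plus 3 SD, about 149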). Conditions: S. cerevisiae LAP4-GFP expression, 3 h, at 10 µM, stronger effect = higher value.
The nature of experiment [5]: yeast AGP1-GFP level changes, GLN3 branch – cell-based, multiplex flow cytometry, S. cerevisiae, primary screen (AID 1887;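 active = GFP signal above the screen-wide mean plus 3 SD, that is over about 124.5% of the solvent control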;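 also: AGP1-GFP fusion strain of S. cerevisiae within a five-strain barcoded multiplex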). Conditions: 3 h, at 10 µM, stronger effect = higher value.
Experiment [6] can be described thus: reduced mouse 2C T cell binding to pMHC/ICAM-1 vesicles – MLPCN validation set, flow cytometry, LFA-1/ICAM-1 modulator project, pilot screen (AID 2523;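 active = response below a set limit, under 55% cells CD8-positive and vesicle-bound, and CD8 cells' 90th-percentile brightness under 279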;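 as to vesicle binding response: mean PE anti-B7-1 fluorescence of CD8+ cells relative to row control; 100% = QL9-loaded vesicles with DMSO vehicle in the same plate row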). The conditions noted are these: 2C mouse CD8+ T cells, at 7 µM, stronger effect = lower value; double positive events: measured here: CD8+/vesicle+ event percentage.
In experiment [7] the target is Integrin beta-1 (Homo sapiens) + Integrin alpha-4 (Homo sapiens) (UniProt P13612+P05556). Description: alpha4beta1 integrin LIBS antibody binding reduction – U937 cells, HUTS-21 mAb, flow cytometry, validation set, VLA-4 allosteric modulator project, pilot screen (AID 2674;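 active = inhibition above 50%, about 3 SD of the validation set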;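 also: antibody binding induced by the VLA-4 ligand LDV present at three times its Kd; 0% = LDV ligand with antibody and no compound and 100% = antibody without LDV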). The conditions noted are these: HUTS-21 LIBS mAb binding, at 6.7 µM, stronger effect = higher value, binding induced by LDV ligand.

Experiment [8] can be described thus: calorie-restriction mimetic ROS inhibitors, yeast – validation compound set, pilot screen (AID 2706;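 active = superoxide response below 65% of plate, a cut near 3 SD across the whole screen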;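 also: yeast exposed to compound for one week at 30 degrees C before staining; 100% = mean of all compound wells on the same plate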). Conditions: S. cerevisiae aging, superoxide DHE fluorescence; at 10 µM, stronger effect = lower value.
Experiment [9] has as its target Beta-adrenergic receptor kinase 1 (Homo sapiens) (UniProt P25098). Kind of experiment: GRK2 binders displacing RNA aptamer, biochemical, validation, human GRK2, bead flow cytometry (AID 488806;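 active = aptamer binding inhibition above 30%, about 3 SD of noise from non-fluorescent compounds; inactive = inhibition at or below 30%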). Conditions: bead-bound GRK2, FAM-aptamer displacement, at 10 µM, stronger effect = higher value.
Experiment [10] deals with AP-2 complex subunit beta (Homo sapiens) (UniProt P63010). Description: beta-arrestin/AP2 interaction blockers – biochemical, validation set, GST-AP2 beads, flow cytometry, pilot screen (AID 504541;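 active = inhibition above 54%, about 3 SD of non-fluorescent compounds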;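 also: AP2 carries R879A mutation and is captured from E. coli lysate; bead-bound FITC arrestin peptide fluorescence measuring arrestin peptide binding to AP2; 0% = DMSO wells and 100% = excess unlabeled arrestin peptide control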). The conditions noted are these: FITC arrestin peptide, at 10 µM, stronger effect = higher value, AP2 beta2 appendage fragment, R879A mutant.
The nature of experiment [11]: cytosolic pH regulators acting via V-ATPase – S. cerevisiae, pHLuorin, HTS validation (AID 504600; in the data active = response above about 15%;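 also: plate controls were DMSO for no effect and reference compound for full effect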). Conditions: V-ATPase proton transport, at 10 µM, stronger effect = higher value.
The test system of experiment [12] is anti-desmoglein-3 scFv antibody binding to human DSG3. Kind of experiment: blockers of pathogenic pemphigus antibody–desmoglein-3 binding – biochemical, validation compound set, bead-based, flow cytometry, pilot screen (AID 588368;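 active = binding below the plate cutoff, the plate median minus 3 SD, with a reading above zero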;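 also: signal is the median channel fluorescence of bead-bound GFP antibody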). Conditions: Protein G beads, DSG3-Fc, scFv-GFP binding, at 10 µM, stronger effect = lower value.
Experiment [13] is described as follows: Nile Red efflux blockade in pump-expressing yeast – validation compound set, multiplex, phenotypic, pilot screen (AID 588506).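 Also: Nile Red retained in cells so higher fluorescence means more efflux inhibition; 0 = negative control wells and 1 = enniatin B 25 µM full block.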 The conditions noted are these: S. cerevisiae pump-expressing triplex, Nile Red efflux flow cytometry; at 10 µM; stronger effect = higher value; the pumps come from Candida albicans.
Experiment [14] deals with ATP-binding cassette sub-family B member 6 (Homo sapiens) (UniProt Q9NP58). Kind of experiment: blockers of ABCB6-driven porphyrin uptake – K562-ABCB6 cells, flow cytometry, validation set, pilot screen (AID 588550;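 active = inhibition above the screen-wide mean plus 3 SD, about 51%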;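 also: 0% = DMSO wells and 100% = benzethonium chloride 70 µM positive control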). Conditions: K562-ABCB6 porphyrin accumulation, 1 h, at 10 µM, stronger effect = higher value.
The nature of experiment [15]: AML differentiation inducers, ER-HoxA9 marrow cells – cell-based, GFP/MAC1 double positive, flow cytometry, validation set, primary screen (AID 588685;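 active = differentiation response of at least 50%, scaled between solvent and reference control, from cells with both markers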;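 also: compound exposure lasts four days before antibody staining and flow analysis; 0% = DMSO wells and 100% = 5 µM fulvestrant positive control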). The conditions noted are these: stronger effect = higher value, normalized: vehicle 0, fulvestrant 100.

Each structure is given as a SMILES string. Records with an inconclusive call do not appear. Calls of active or inactive are those of the source.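 The calls were made as follows, unless noted: active = efflux inhibition above 0.42, the validation set average plus 4 SD; inconclusive = no clear call, values can overlap the other calls; inactive = the rest.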

Beta-adrenergic receptor kinase 1 (Homo sapiens), sequence (P25098 whole entry, looked up): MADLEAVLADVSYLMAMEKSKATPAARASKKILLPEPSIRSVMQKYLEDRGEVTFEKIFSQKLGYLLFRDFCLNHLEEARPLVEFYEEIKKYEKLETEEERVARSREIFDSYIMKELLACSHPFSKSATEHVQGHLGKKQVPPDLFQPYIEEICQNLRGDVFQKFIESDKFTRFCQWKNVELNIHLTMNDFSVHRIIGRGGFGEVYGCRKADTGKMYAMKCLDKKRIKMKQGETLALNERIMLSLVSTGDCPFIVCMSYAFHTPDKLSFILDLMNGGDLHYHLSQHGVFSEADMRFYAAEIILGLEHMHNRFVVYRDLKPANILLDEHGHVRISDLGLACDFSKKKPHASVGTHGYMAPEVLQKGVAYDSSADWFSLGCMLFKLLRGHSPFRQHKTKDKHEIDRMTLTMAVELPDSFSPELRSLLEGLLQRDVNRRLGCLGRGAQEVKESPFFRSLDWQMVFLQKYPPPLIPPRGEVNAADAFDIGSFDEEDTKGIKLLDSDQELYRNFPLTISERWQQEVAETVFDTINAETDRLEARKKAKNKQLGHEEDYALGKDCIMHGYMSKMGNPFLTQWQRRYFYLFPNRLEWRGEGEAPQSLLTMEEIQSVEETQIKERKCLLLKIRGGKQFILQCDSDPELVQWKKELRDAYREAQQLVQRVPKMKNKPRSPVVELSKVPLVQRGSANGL
AP-2 complex subunit beta (Homo sapiens), sequence (P63010 whole entry, looked up, the tested form may be a part, one chain of several): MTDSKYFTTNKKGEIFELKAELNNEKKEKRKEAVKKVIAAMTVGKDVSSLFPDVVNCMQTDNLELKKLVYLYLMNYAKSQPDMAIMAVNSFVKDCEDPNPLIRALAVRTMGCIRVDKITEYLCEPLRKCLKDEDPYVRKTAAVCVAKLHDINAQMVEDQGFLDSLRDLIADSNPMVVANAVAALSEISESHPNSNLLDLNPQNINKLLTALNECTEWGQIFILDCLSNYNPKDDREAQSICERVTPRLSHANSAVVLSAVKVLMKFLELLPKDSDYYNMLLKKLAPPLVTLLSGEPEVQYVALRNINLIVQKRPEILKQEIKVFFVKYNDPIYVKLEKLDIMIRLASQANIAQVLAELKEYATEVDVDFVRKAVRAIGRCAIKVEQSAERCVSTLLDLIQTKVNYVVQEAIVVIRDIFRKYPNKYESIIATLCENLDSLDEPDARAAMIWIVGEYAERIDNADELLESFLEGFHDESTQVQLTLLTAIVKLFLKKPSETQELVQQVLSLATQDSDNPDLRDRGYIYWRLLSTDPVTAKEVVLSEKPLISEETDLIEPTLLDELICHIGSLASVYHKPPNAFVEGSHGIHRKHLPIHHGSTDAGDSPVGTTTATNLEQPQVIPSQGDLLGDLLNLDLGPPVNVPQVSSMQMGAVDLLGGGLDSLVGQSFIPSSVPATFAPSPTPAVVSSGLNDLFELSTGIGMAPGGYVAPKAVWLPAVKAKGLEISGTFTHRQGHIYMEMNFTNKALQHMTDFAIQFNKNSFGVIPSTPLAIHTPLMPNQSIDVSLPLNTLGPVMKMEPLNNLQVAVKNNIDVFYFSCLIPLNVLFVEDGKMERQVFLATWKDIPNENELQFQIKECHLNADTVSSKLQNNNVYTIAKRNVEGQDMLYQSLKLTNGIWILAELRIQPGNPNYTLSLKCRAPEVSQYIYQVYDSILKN
ATP-binding cassette sub-family B member 6 (Homo sapiens), sequence (Q9NP58 whole entry, looked up): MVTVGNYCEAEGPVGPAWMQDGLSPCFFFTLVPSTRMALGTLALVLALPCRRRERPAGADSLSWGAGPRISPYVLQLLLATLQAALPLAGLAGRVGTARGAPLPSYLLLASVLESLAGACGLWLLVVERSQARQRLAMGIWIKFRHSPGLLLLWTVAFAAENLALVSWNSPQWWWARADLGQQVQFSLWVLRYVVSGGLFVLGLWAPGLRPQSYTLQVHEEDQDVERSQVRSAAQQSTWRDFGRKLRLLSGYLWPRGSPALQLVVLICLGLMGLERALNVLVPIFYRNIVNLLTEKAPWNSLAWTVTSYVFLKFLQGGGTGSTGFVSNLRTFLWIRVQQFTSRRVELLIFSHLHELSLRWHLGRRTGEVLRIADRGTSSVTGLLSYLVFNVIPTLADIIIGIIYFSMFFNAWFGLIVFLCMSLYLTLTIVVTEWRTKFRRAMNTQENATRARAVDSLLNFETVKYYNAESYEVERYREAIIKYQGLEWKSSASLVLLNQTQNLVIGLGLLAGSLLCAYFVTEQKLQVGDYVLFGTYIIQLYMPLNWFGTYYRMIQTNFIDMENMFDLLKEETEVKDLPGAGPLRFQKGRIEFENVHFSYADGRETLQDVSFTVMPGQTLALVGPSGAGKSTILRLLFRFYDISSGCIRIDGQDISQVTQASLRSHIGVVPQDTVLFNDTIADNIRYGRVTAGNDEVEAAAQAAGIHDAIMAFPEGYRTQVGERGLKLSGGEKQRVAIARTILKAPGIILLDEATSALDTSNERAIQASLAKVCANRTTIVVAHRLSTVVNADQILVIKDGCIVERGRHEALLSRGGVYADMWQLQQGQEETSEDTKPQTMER
Integrin beta-1 (Homo sapiens) + Integrin alpha-4 (Homo sapiens), sequence (P05556 whole entry, looked up): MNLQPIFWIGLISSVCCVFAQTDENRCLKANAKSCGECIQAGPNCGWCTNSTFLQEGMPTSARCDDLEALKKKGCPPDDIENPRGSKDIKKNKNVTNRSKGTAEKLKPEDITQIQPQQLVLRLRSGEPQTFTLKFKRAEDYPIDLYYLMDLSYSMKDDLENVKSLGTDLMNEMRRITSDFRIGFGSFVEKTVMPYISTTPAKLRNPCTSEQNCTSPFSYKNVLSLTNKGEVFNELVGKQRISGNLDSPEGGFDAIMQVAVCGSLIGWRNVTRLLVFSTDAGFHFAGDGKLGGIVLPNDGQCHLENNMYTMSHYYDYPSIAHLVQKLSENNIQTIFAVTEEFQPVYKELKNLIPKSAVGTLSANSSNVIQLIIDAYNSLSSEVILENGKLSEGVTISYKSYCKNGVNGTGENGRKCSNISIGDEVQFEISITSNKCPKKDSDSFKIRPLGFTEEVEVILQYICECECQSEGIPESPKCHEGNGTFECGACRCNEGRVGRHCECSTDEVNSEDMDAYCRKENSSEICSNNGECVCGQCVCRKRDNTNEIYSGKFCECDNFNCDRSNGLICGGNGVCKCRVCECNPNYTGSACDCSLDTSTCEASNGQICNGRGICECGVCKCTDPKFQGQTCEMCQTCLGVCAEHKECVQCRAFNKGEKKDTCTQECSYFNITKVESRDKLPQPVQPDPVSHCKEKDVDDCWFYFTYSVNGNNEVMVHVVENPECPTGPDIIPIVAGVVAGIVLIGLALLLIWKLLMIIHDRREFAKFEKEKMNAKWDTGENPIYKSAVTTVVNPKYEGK
Integrin beta-1 (Homo sapiens) + Integrin alpha-4 (Homo sapiens), sequence (P13612 whole entry, looked up): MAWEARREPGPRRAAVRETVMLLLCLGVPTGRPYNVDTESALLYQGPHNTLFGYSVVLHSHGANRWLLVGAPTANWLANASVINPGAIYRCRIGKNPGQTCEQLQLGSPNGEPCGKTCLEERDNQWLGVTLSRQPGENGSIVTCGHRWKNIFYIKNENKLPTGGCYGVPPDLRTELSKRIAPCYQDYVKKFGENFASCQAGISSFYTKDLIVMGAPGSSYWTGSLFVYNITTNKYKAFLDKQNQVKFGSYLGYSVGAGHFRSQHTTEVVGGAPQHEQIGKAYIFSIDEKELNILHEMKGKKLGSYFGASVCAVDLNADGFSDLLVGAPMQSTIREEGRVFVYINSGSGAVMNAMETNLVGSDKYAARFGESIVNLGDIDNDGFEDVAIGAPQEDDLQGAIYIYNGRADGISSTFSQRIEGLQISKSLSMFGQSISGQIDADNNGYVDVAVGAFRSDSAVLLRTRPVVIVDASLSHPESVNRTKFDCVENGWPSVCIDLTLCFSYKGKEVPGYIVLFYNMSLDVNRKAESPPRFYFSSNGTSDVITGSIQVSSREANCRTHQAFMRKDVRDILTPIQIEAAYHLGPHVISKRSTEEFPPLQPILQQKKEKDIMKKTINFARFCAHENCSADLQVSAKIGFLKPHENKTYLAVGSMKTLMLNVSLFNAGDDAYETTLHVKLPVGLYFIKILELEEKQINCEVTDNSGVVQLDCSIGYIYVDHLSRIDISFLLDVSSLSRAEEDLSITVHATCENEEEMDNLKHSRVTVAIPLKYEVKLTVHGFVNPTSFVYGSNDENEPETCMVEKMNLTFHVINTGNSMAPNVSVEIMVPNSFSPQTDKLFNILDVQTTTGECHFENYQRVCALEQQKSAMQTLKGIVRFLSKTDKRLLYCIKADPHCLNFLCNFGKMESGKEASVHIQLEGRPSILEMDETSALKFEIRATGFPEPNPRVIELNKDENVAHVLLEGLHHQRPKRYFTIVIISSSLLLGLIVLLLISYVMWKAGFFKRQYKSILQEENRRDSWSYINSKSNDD

As for `COc1ccc2c(c1)c(CC(=O)O)c(C)n2C(=O)c1ccc(Cl)cc1`, the percent of DMSO control GFP in [1] was 105% (inactive). The GFP response vs DMSO is 96.9% (inactive) in experiment [2] and 101% (inactive) in [4]. Besides, the percent response of DMSO control in [3] is 109% (inactive). In addition, the GFP response, % of DMSO in experiment [5] is 92.5% (inactive). In experiment [6], this compound had a double positive events of 50%. The vesicle binding response in experiment [6] was 173% (inactive). For the same compound, the inhibition in experiment [7] is -25.4% (inactive); in experiment [10], -6.1% (inactive); in experiment [14], 10% (inactive). The superoxide response (% of plate) in experiment [8] was 109% (inactive). Besides, the aptamer binding inhibition in [9] was 1% (inactive). Also, the response in experiment [11] is 9.1% (inactive). Also, the binding (% of control) in experiment [12] is 102% (inactive). Also, the efflux inhibition (fraction of control) in experiment [13] was -0.01 (inactive). Also, the differentiation response in experiment [15] was -13.1% (inactive).

As for `O=C(c1ccc(O)cc1)c1ccc(O)cc1O`, the percent of DMSO control GFP in [1] was 101% (inactive). For the same compound, the GFP response vs DMSO is 108% (inactive) in [2] and 101% (inactive) in experiment [4]. Moreover, the percent response of DMSO control in experiment [3] is 104% (inactive). Also, the GFP response, % of DMSO in experiment [5] is 99.1% (inactive). Moreover, the double positive events in experiment [6] worked out at 59.2%. Further, the vesicle binding response in experiment [6] is 122% (inactive). Also, the inhibition was 4.42% (inactive) in experiment [7], 45.5% (inactive) in experiment [10] and 6% (inactive) in experiment [14]. The superoxide response (% of plate) in [8] was 95.7% (inactive). Also, in [9], the aptamer binding inhibition is 3% (inactive). Further, in [11], the response was -7.71% (inactive). Besides, in experiment [12], the binding (% of control) is 96.9% (inactive). In addition, in experiment [13], the efflux inhibition (fraction of control) is 0.06 (inactive). Besides, the differentiation response in experiment [15] was 49.9% (active).

Regarding `CC(C)Oc1ccc(C(CC(=O)O)c2ccc(F)cc2)cc1` (stereo not given), in experiment [1], the percent of DMSO control GFP is 102% (inactive). Moreover, the GFP response vs DMSO in experiment [2] was 108% (inactive); in experiment [4], 113% (inactive). Moreover, the percent response of DMSO control in experiment [3] is 92% (inactive). The GFP response, % of DMSO in experiment [5] was 90.4% (inactive). Further, the double positive events in [6] came to 62.7%. For the same compound, the vesicle binding response in experiment [6] is 164% (inactive). The inhibition was 9.09% (inactive) in experiment [7], -6.35% (inactive) in experiment [10] and 5% (inactive) in experiment [14]. In addition, the superoxide response (% of plate) in [8] is 105% (inactive). Moreover, the aptamer binding inhibition in experiment [9] is 5% (inactive). Moreover, in experiment [11], the response is 3.61% (inactive). In addition, the binding (% of control) in experiment [12] is 96.7% (inactive). For the same compound, in experiment [13], the efflux inhibition (fraction of control) was 0.18 (inactive). For the same compound, in [15], the differentiation response was -18% (inactive).

Consider `N#Cc1c2c(c(-c3ccccc3)[nH]c1=O)CCCC2`, for which the percent of DMSO control GFP in experiment [1] was 102% (inactive). The values for the GFP response vs DMSO in [2] and in experiment [4] were 98.9% (inactive) and 85.3% (inactive), respectively. For the same compound, the percent response of DMSO control in experiment [3] was 103% (inactive). In addition, the GFP response, % of DMSO in experiment [5] was 100% (inactive). Moreover, the double positive events in experiment [6] came to 56.8%. Further, the vesicle binding response in [6] was 158% (inactive). Further, the results for the inhibition in experiment [7], in experiment [10] and in experiment [14] were -7.7% (inactive), -4.92% (inactive) and 5% (inactive), respectively. Besides, the superoxide response (% of plate) in experiment [8] was 94% (inactive). In addition, the aptamer binding inhibition in [9] was 3% (inactive). The response in experiment [11] is -1.34% (inactive). Moreover, the binding (% of control) in [12] is 98.8% (inactive). Also, the efflux inhibition (fraction of control) in experiment [13] is -0.05 (inactive). For the same compound, the differentiation response in experiment [15] was -22.8% (inactive).

As for `CC(COc1ccccc1)NC(C)C(O)c1ccc(O)cc1` (stereo not given), the percent of DMSO control GFP in experiment [1] is 104% (inactive). Also, the results for the GFP response vs DMSO in experiment [2] and in [4] were 101% (inactive) and 103% (inactive), respectively. Also, in experiment [3], the percent response of DMSO control is 111% (inactive). Besides, the GFP response, % of DMSO in experiment [5] was 108% (inactive). Besides, the double positive events in experiment [6] amounted to 55.7%. For the same compound, the vesicle binding response in experiment [6] was 203% (inactive). Besides, the results for the inhibition in [7], in [10] and in experiment [14] were -496% (inactive), 37.9% (inactive) and 9% (inactive), respectively. The superoxide response (% of plate) in [8] is 107% (inactive). In addition, the aptamer binding inhibition in experiment [9] is -1% (inactive). Also, in experiment [11], the response is -3.92% (inactive). The binding (% of control) in [12] is 100% (inactive). Also, the efflux inhibition (fraction of control) in experiment [13] was -0.05 (inactive). The differentiation response in [15] is -19.6% (inactive).

The term inhibition denotes the change of the read-out against control, counted positive when it falls.
